Compound activity from PubChem.
This is a sample that favours compounds with a hit; in the whole collection about 3.6% have one here.
Myeloid diff 2 = myeloid differentiation induction | ER-HoxA9 myeloid progenitors, lysozyme-GFP differentiation, flow cytometry | calls only at 10 µM | actives 1% (n = 360,000) | AID 624256;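 active = normalized GFP-positive differentiation at or above the plate's own cutoff, the solvent-only control mean plus 3 SD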;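 note: cells exposed to compound for four days before flow analysis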
NRP1-CendR mod = NRP-1/CendR interaction modulation; actives 0.85% (n = 360,000); FAM-RPARPAR peptide binding to NRP-1, fluorescence polarization; O14786; inhibition, % at 25 µM; AID 602438;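 active = inhibition or corrected inhibition above about 18%, plus a signal ratio from 0.5 to 1.5, limit read from the data, passing the limit was not always enough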
Target sequence (O14786 whole entry, looked up): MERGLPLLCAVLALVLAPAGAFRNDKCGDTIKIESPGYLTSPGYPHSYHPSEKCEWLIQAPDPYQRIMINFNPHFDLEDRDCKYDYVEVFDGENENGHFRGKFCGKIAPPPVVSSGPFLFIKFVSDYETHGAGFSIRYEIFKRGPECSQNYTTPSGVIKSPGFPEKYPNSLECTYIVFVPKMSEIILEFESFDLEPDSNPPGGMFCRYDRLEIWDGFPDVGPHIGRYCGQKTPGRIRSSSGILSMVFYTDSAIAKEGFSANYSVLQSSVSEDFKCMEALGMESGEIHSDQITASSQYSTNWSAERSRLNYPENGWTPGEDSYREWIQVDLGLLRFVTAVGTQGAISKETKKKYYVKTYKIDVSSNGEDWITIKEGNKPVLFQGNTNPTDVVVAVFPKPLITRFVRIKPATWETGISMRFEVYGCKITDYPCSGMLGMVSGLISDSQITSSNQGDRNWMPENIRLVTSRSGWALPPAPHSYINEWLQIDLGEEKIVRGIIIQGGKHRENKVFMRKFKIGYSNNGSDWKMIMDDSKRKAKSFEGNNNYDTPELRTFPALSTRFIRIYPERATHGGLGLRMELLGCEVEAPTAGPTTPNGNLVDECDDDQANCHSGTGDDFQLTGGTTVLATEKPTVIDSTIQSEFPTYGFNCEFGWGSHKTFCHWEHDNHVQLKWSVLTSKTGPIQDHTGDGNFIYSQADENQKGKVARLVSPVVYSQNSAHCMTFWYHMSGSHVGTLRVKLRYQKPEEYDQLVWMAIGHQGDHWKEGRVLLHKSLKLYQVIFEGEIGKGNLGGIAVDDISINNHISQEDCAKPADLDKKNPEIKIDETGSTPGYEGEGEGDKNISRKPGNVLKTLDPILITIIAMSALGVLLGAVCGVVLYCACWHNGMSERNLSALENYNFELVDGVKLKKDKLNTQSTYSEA
CRFBP-R2 block = antagonists of CRF-binding protein/CRF-R2 receptor complex; actives 0.59% (n = 350,000); HEK293 CRF-R2/CRF-BP, CRF-induced calcium fluorescence; inhibition, % at 11.8 µM;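 active = inhibition of the ligand-induced calcium signal above about 50% at the single tested concentration, limit read from the data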
NadD block = blocks S. aureus nicotinate mononucleotide adenylyltransferase. purified NadD enzyme, colorimetric absorbance read-out. actives 0.78% (n = 360,000). AID 602399. inhibition, % at 20 µM; in the data active = inhibition above about 26%
FAS TE block = inhibitors of human fatty acid synthase thioesterase domain. recombinant FAS-TE, OMFH fluorogenic substrate, fluorescence endpoint. inhibition, % at 15 µM. actives 0.67% (n = 360,000). AID 602261;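 active = compounds whose normalised, plate-corrected inhibition of enzyme fluorescence in the single-dose primary screen is 50% or more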
Hits are given with their value.

COc1cc2c(cc1NC(=O)COc1ccccc1OC)oc1ccccc12 was read as Myeloid diff 2 inactive, NRP1-CendR mod inactive, CRFBP-R2 block inactive, NadD block inactive and FAS TE block inactive.
O=C(/C=C/c1ccc(F)cc1)Nc1cccc(S(=O)(=O)N2CCOCC2)c1 was read as Myeloid diff 2 inactive, NRP1-CendR mod inactive, CRFBP-R2 block inactive, NadD block inactive and FAS TE block inactive.
Screening O=C(CC1C[C@H](C(=O)N2CCCCC2)[C@@]2(CCc3ccccc3)c3[nH]c4ccccc4c3CCN2C1=O)NCCc1ccccn1 (stereo partly drawn) returned Myeloid diff 2 inactive, NRP1-CendR mod inactive, CRFBP-R2 block inactive, NadD block inactive and FAS TE block inactive.
Screening Cc1sc2nc3c4ccccc4c(NCc4ccco4)nn3c(=O)c2c1C returned Myeloid diff 2 active, NRP1-CendR mod inactive, CRFBP-R2 block inactive, NadD block inactive and FAS TE block inactive.
Screening Cc1ccc(S(=O)(=O)N2CCN(C(=O)/C=C/c3ccco3)CC2)cc1 returned Myeloid diff 2 inactive, NRP1-CendR mod inactive, CRFBP-R2 block inactive, NadD block inactive and FAS TE block inactive.
Screening COc1ccc(OC2C(=O)N(c3cc(C)ccc3C)C2c2ccc(OC)c(OC)c2)cc1 (stereo not drawn) returned Myeloid diff 2 inactive, NRP1-CendR mod inactive, CRFBP-R2 block 51, NadD block inactive and FAS TE block inactive.
`O=C(N=Nc1c(O)[nH]c2ccc([N+](=O)[O-])cc12)c1ccccc1Cl` gave Myeloid diff 2 inactive, NRP1-CendR mod inactive, CRFBP-R2 block inactive, NadD block inactive and FAS TE block inactive.
`Cn1nc(-c2ccc(Cl)cc2)c2cc(C(=O)N3CCN(c4ccccc4)CC3)sc21` gave Myeloid diff 2 inactive, NRP1-CendR mod inactive, CRFBP-R2 block inactive, NadD block inactive and FAS TE block inactive.
For Cc1ccc(C23CC4CC(CC(C(=O)NC(C(=O)O)C(C)C)(C4)C2)C3)cc1 (stereo not drawn) the results were Myeloid diff 2 inactive, NRP1-CendR mod inactive, CRFBP-R2 block inactive, NadD block inactive and FAS TE block inactive.
`C=CCn1c(SCC(=O)NCCCC)nc2scc(-c3ccco3)c2c1=O` gave Myeloid diff 2 inactive, NRP1-CendR mod inactive, CRFBP-R2 block inactive, NadD block 38 and FAS TE block inactive.
CCN(CC)C(=O)[C@H]1C[C@H](CC(=O)NC/C=C(\C)CCC=C(C)C)C(=O)N2CCc3c([nH]c4cc(CCC(=O)N(C)C)ccc34)[C@]12C was read as Myeloid diff 2 inactive, NRP1-CendR mod inactive, CRFBP-R2 block 67.0, NadD block inactive and FAS TE block inactive.
CC(=O)N1c2ccc(S(=O)(=O)N3CCC(C(=O)Nc4cccc(C)c4)CC3)cc2CC1C (stereo not drawn) was read as Myeloid diff 2 inactive, NRP1-CendR mod 31, CRFBP-R2 block inactive, NadD block inactive and FAS TE block inactive.
`CC(NC(=O)CNC(=O)c1ccc2c(c1)OCO2)c1ccc(S(N)(=O)=O)cc1` (stereo not drawn) gave Myeloid diff 2 inconclusive, NRP1-CendR mod inactive, CRFBP-R2 block inactive, NadD block inactive and FAS TE block inactive.
c1ccc(CSc2nnc3ccc(-c4ccco4)nn23)nc1 was read as Myeloid diff 2 inactive, NRP1-CendR mod inactive, CRFBP-R2 block inactive, NadD block inactive and FAS TE block inactive.
`COc1ccc(NC(=S)N(CCCN2CCCC2)Cc2cccn2Cc2ccc(Cl)cc2)cc1Cl` gave Myeloid diff 2 inactive, NRP1-CendR mod inactive, CRFBP-R2 block inactive, NadD block inactive and FAS TE block inactive.
`O=C(Nc1ccc(S(=O)(=O)N2CCCC2)cc1)c1cccs1` gave Myeloid diff 2 inactive, NRP1-CendR mod inactive, CRFBP-R2 block inactive, NadD block inactive and FAS TE block inactive.
`Cn1c(Cn2c(=O)sc3ccccc32)nnc1SCC(=O)N1CCN(c2ccccc2)CC1` gave Myeloid diff 2 inactive, NRP1-CendR mod 27.0, CRFBP-R2 block inactive, NadD block inactive and FAS TE block inactive.
Cc1ccc(S(=O)(=O)N2CCOCC2)cc1C(=O)NC1CCN(Cc2ccccc2)CC1 was read as Myeloid diff 2 inactive, NRP1-CendR mod inactive, CRFBP-R2 block 56, NadD block inactive and FAS TE block inactive.
For CC1(OC(=O)C2CCCC2)C(=O)C=C2C=C3CCCCN3C=C2C1=O (stereo not drawn) the results were Myeloid diff 2 inactive, NRP1-CendR mod 32, CRFBP-R2 block inactive, NadD block inactive and FAS TE block inactive.
CN1C[C@@H]2[C@@H]3C(=O)N(Cc4ccccc4)C(=O)[C@@H]3[C@](C)(C1=O)N2C(=O)c1ccc(Cl)cc1 was read as Myeloid diff 2 inactive, NRP1-CendR mod 31.4, CRFBP-R2 block inactive, NadD block inactive and FAS TE block inactive.
`CCOC(=O)c1c(C)[nH]c(C)c1C=O` gave Myeloid diff 2 inactive, NRP1-CendR mod inactive, CRFBP-R2 block inactive, NadD block inactive and FAS TE block inactive.
